# The panel holds about 83,000 compounds, 20% with a hit somewhere; the sample as a whole holds those more often.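 48-hour exposure, single concentration, 96-well plates; percent growth endpoint where 0 means no net growth. Active: below 10.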 Unmarked numbers belong to inactive results. Active and inactive are the calls of the source.
# What was measured:
# Test in all cases: NCI-60 one-dose screen, 48 h (100 = growth as untreated, 0 = no growth, -100 = all killed)
# Settings in all cases: 10 µM
# DU-145 prostate = system: DU-145 prostate
# K-562 leukemia = system: K-562 leukemia
# MALME-3M melanoma = system: MALME-3M melanoma
# MDA-MB-231 breast = system: MDA-MB-231 breast
# RXF 393 renal = system: RXF 393 renal
# SF-268 CNS = system: SF-268 CNS
# SF-295 CNS = system: SF-295 CNS
# SF-539 CNS = system: SF-539 CNS
# UACC-257 melanoma = system: UACC-257 melanoma
# M14 melanoma = system: M14 melanoma
SMILES,growth (DU-145 prostate),growth (K-562 leukemia),growth (MALME-3M melanoma),growth (MDA-MB-231 breast),growth (RXF 393 renal),growth (SF-268 CNS),growth (SF-295 CNS),growth (SF-539 CNS),growth (UACC-257 melanoma),growth (M14 melanoma)
Cc1cccc([N+](=O)[O-])c1Cl,105%,119%,109%,113%,103%,101%,104%,105%,105%,106%
CC1=CC(C)(C)NC(=S)N1c1ccc(S(=O)(=O)O)c2cccc(S(=O)(=O)O)c12,111%,116%,115%,98.3%,107%,104%,113%,105%,112%,107%
c1ccc2c(c1)Sc1ccccc1S2,108%,103%,101%,94.1%,99.5%,109%,101%,106%,99.9%,103%
CCN(CC)CCNc1ccc(CO)c2sc3ccccc3c(=O)c12,39.3%,63.4%,39.8%,50.1%,36.6%,40.5%,44.9%,50%,11.6%,57.5%
CNS(=O)(=O)c1ccc(Cl)c(Cl)c1,111%,99.5%,111%,98.2%,99.7%,96.1%,101%,91.7%,124%,98.5%
NNc1ccccc1C(=O)O,121%,108%,168%,104%,114%,100%,114%,101%,103%,110%
c1cc2cccc3c4cccc5cccc(c(c1)c23)c54,115%,110%,119%,94.4%,106%,101%,118%,99%,125%,106%
COC(=O)c1ccc(C(C)C)cc1,105%,116%,99.9%,113%,122%,101%,100%,102%,90.9%,88.6%
C#CCSc1nnnn1-c1ccc(Br)c(C)c1,107%,86.3%,112%,98.4%,68.3%,99.2%,103%,89%,83.5%,94.8%
COc1ccc2c(NCCCCCCCCNc3c4ccccc4nc4cc(OC)ccc34)c3ccccc3nc2c1,-100% (active),-100% (active),-98.1% (active),-89.5% (active),-74.3% (active),-99.3% (active),-92.1% (active),-100% (active),-88.8% (active),-100% (active)
COC(=O)c1ccccc1N(C)C,108%,81.4%,101%,112%,118%,107%,98.7%,115%,103%,102%
O=[N+]([O-])c1cccc(N=Nc2ccc(O)cc2O)c1,95.2%,17.7%,65.8%,76.5%,83.5%,83.4%,95.7%,89.7%,72.5%,97%
CCCC(C)OCC(=O)O (stereo not given),106%,112%,90.7%,105%,96.4%,99.2%,98.5%,102%,90.2%,106%
COc1ccc(C2(O)CCCCC2)cc1,112%,111%,105%,97%,103%,105%,105%,109%,99.1%,101%
O=C1C[C@H](c2ccccc2)[C@H](c2ccccc2)C1,121%,111%,89.6%,99.1%,111%,105%,108%,103%,107%,103%
O=c1cc(-c2ccccc2)[nH]c(=S)[nH]1,104%,96.2%,83.5%,103%,108%,92.1%,188%,102%,109%,102%
CC1SC(N)=NC1=O (stereo not given),117%,112%,108%,112%,120%,110%,102%,106%,110%,103%
O=S(=O)(O)c1ccc(O)c2ccccc12,115%,104%,127%,90.8%,108%,98.5%,119%,91.8%,112%,79.4%
N#C/C(=C\c1cc(O)c(O)c(O)c1)C(N)=O,93.6%,71.9%,115%,102%,99.6%,107%,87.7%,94%,105%,92.2%
CCCCC(O)c1ccccc1 (stereo not given),108%,94%,102%,116%,107%,98.6%,104%,106%,101%,109%
Oc1ccc2c(c1)OCC1(O)Cc3cc(O)c(O)cc3C21 (stereo not given),99.1%,20.7%,88.8%,93.2%,89.1%,96.8%,97.1%,91.7%,96.6%,90.6%

SMILES,growth (DU-145 prostate),growth (K-562 leukemia),growth (MALME-3M melanoma),growth (MDA-MB-231 breast),growth (RXF 393 renal),growth (SF-268 CNS),growth (SF-295 CNS),growth (SF-539 CNS),growth (UACC-257 melanoma),growth (M14 melanoma)
CCN=c1cc2sc3cc(NCC)c(C)cc3nc-2cc1C,-18.9% (active),11.8%,-30.9% (active),2.51% (active),74.7%,-11.3% (active),-72.4% (active),-9.62% (active),6.74% (active),21.4%
CCOC(=O)c1cc2cccc(OC)c2oc1=O,123%,99%,115%,107%,122%,111%,130%,107%,98.2%,99.4%
CCOC(=O)C(O)C(O)C(=O)OCC (stereo not given),106%,102%,106%,110%,125%,102%,104%,109%,106%,104%
Cc1cccc(C(=O)N(C(C)C)C(C)C)c1,103%,104%,95.5%,109%,107%,99%,90.4%,96.3%,87.3%,96.1%
COC(=O)/C=C\C(=O)OC,120%,107%,139%,104%,110%,113%,114%,103%,106%,107%
O=[N+]([O-])c1ccc(Cl)c(S(=O)(=O)O)c1,109%,100%,120%,110%,126%,105%,112%,97.8%,96.6%,107%
Cc1cccc(CO)c1,98.1%,97.7%,104%,104%,121%,95.4%,100%,108%,99.9%,108%
O=c1[nH]c(O)c(/C=C2/C=Nc3ccccc32)[nH]1,99.3%,86.1%,125%,89.6%,103%,82.1%,125%,91.5%,101%,99.4%
S=C1NCc2cncnc2N1,112%,93%,112%,132%,105%,107%,94.2%,92.7%,–,103%
Cc1ccc(C(=O)N/N=C/c2ccc3c(c2)OCO3)cc1,112%,73.3%,108%,90.5%,102%,96%,115%,103%,115%,93%
CC(C)=NNc1ccc([N+](=O)[O-])cc1[N+](=O)[O-],89.8%,60.2%,159%,82.4%,109%,85.1%,69.8%,95.6%,101%,74.3%
CC(C)(C)n1nc(C2CC2)c(Br)c1NC(=O)c1ccccc1F,121%,91.6%,107%,100%,114%,112%,94.9%,100%,–,102%
CC1(C)/C(=C\CO)C2CCC1C2 (stereo not given),120%,105%,103%,112%,113%,111%,120%,109%,132%,103%
CCOC(=O)c1ccc(NC(=S)P(=O)(c2ccccc2)c2ccccc2)cc1,113%,56.2%,108%,109%,120%,94.5%,104%,106%,108%,97.7%
COc1cc(/C=C(\C#N)C(=O)c2ccccc2)ccc1OCc1ccccc1,102%,120%,86.1%,94.6%,100%,93.2%,103%,99.9%,106%,97.5%
C#C[C@H]1CCCCCC1O (stereo not given in full),110%,101%,104%,102%,103%,105%,108%,106%,107%,107%
NC(=O)NC(=O)c1ccc(Cl)cc1,116%,101%,92%,48.2%,131%,113%,112%,104%,107%,96.1%
NC(=S)CN1CCOCC1,107%,97.7%,110%,106%,115%,102%,131%,111%,117%,120%
O=C1Cc2cc(O)ccc2O1,118%,96.6%,92.5%,106%,114%,106%,160%,101%,103%,98.9%
Nc1ccc(N=Nc2ccc(S(=O)(=O)O)cc2)c2ccccc12,106%,94.6%,83.4%,87.8%,101%,106%,99.5%,103%,–,99.1%
COc1ccccc1NC(=O)c1cc2cc(Br)ccc2cc1O,27%,7.54% (active),-1.45% (active),3.51% (active),39%,17.8%,11.3%,0.0916% (active),-21% (active),19.6%

SMILES,growth (DU-145 prostate),growth (K-562 leukemia),growth (MALME-3M melanoma),growth (MDA-MB-231 breast),growth (RXF 393 renal),growth (SF-268 CNS),growth (SF-295 CNS),growth (SF-539 CNS),growth (UACC-257 melanoma),growth (M14 melanoma)
COc1cc2c3c(n(C)c(=O)c2cc1OC)-c1cc2c(cc1C3=O)OCO2,56.5%,40.8%,81.6%,97.1%,75.7%,59.3%,29.4%,63.7%,78.2%,63%
CNC(=O)c1ccccc1CC1(O)c2ccccc2Oc2ccccc21,61.3%,22%,29.9%,66.3%,61.3%,57.7%,36.8%,56.5%,58%,42.2%
O=C(O)COCC(=O)O,103%,116%,83.6%,106%,102%,92.6%,89.7%,104%,87.9%,111%
Cc1ccc(/C(C#N)=C/c2ccc3c(c2)OCO3)cc1,98.1%,32.4%,84.3%,73.3%,75.3%,87.7%,110%,91.1%,87.1%,75.2%
COc1ccc(C(=O)C(Br)C(Br)C(=O)O)cc1 (stereo not given),111%,109%,109%,111%,106%,108%,108%,99.5%,–,89.2%
COc1cc(C(=O)N/N=C/c2cccc([N+](=O)[O-])c2)cc(OC)c1OC,87.4%,35.8%,40.1%,65.1%,60%,73.6%,48.2%,66.2%,76.3%,29.9%
C=CC[N+](C)(C)C,120%,102%,98.8%,108%,100%,112%,-10.9% (active),98.1%,101%,107%
O=C(Nc1ccccc1C(=O)NCC1CC1)c1cccs1,118%,103%,131%,97.1%,98.9%,113%,86.5%,101%,–,103%
C/C(=N/NC(N)=O)c1ccco1,110%,88.3%,93.4%,118%,108%,104%,104%,101%,83%,91.8%
COc1cc2nn(-c3ccccc3N)nc2cc1OC,107%,99.3%,103%,116%,87%,100%,105%,96.5%,107%,107%
COc1nc(N)nc2c1ncn2C1OC(CO)CC1O (stereo not given),110%,101%,100%,112%,112%,108%,113%,45.6%,111%,104%
CC(C)(N)COS(=O)(=O)O,111%,104%,108%,93.4%,110%,92.7%,101%,99.3%,–,98.1%
Nc1ccc(N)c([N+](=O)[O-])c1,104%,98.7%,97.9%,80.9%,107%,99.9%,108%,94.9%,–,112%
CC12CC3CC1C(C(=O)O2)C3C(=O)O (stereo not given),106%,95.6%,94.2%,109%,109%,99.2%,101%,97.4%,92.1%,117%
C=C[Si](OC(C)=O)(OC(C)=O)OC(C)=O,116%,98.7%,85.6%,118%,117%,99.4%,96.9%,96.8%,105%,99.5%
O=C(O)[C@@H]1[C@H]2C[C@H]3c4[nH]c5ccccc5c4CCN3C[C@@H]2CC[C@@H]1O,106%,129%,66.1%,108%,111%,107%,99.2%,108%,105%,91.5%
CN(C)c1ccc(C(c2ccc(O)cc2)c2ccc(N(C)C)cc2)cc1,101%,49.9%,91.5%,87.3%,112%,92.1%,103%,104%,–,89.3%
C/C(=N\NC(=O)c1ccccc1N)c1ccccc1O,45.6%,34%,50%,44.7%,74.9%,39.3%,12.8%,32.5%,–,38.9%
N#CCCc1ccc(O)cc1,117%,100%,108%,116%,106%,110%,97.8%,99.4%,–,108%
